# Screens as filed in PubChem BioAssay.
# ALR inh: blocks human ALR sulfhydryl oxidase activity; purified ALR, DTT oxidation, H2O2 HRP-luminol luminescence; P55789; 290,000 tested, 3.8% active; inhibition, % (concentration not given with the values); AID 485317;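 active = mean replicate inhibition above about 79%, with every replicate also reaching it, limit read from the data; inconclusive = only one of the two criteria met; inactive = mean below limit and not every replicate reaching it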
# SUMO HTRF inh: SUMOylation inhibition | P63279 | HTRF SUMOylation assay, SAE1/SAE2 + UBC9, in vitro | inhibition, % at 35 µM | 290,000 tested, 0.36% active | AID 2006; in the data active = inhibition above about 50%, passing the limit was not always enough; inconclusive = no clear call, values can overlap the other calls
# Target sequence (P63279 whole entry, looked up): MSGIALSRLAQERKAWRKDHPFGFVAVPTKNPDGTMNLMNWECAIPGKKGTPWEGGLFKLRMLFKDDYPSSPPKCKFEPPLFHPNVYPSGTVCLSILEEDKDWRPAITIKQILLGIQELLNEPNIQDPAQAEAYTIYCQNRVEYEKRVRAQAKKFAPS
# Cardio protect: modulators protecting cardiomyocytes from myocardial damage | AID 588492 | protection from H2O2 cell death, % at 20 µM | 360,000 tested, 0.63% active | H9c2 cardiomyocytes, H2O2 injury protection, ATPLite, 2 h;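 active = compounds giving at least 50% protection of heart cells from peroxide-induced death in the single-dose screen, raw or plate-pattern-corrected value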
# NTR1 agonist: activates human neurotensin receptor 1; P30989; NTR1-U2OS beta-arrestin-GFP spot imaging, agonist mode; activation, % at 20 µM; 330,000 tested, 0.17% active; AID 493036;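 active = activation at or above 40% of the spot to cytoplasm intensity ratio, with at least 20 cells analyzed; inconclusive = wells under 20 cells, flagged as cytotoxic or low count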
# Target sequence (P30989 whole entry, looked up): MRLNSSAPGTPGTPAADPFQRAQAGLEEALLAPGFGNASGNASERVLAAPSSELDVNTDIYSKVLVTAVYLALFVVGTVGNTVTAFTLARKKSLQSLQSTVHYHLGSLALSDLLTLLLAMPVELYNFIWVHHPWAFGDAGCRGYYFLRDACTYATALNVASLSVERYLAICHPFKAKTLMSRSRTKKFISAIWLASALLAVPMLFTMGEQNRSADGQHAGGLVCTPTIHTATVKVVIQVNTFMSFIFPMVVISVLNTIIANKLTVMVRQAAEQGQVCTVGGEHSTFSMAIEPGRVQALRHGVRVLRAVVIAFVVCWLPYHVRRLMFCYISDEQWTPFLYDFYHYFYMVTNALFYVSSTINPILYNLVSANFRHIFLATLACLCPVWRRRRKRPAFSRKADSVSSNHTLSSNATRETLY
# Numbers stand for hits; – = inactive; ? = inconclusive; · = not tested or not shown. A selection: hits, their analogues and other compounds. The true share with any hit is near 3.9%.
SMILES,ALR inh,SUMO HTRF inh,Cardio protect,NTR1 agonist
Cn1c(NC(=O)CCc2ccccc2)cc(=O)n(C)c1=O,–,–,–,–
CNc1nc(N)c([N+](=O)[O-])c(NCc2ccccc2)n1,–,–,–,–
O=C(c1cnn2c(C(F)F)cc(-c3ccccc3)nc12)N1CCOCC1,–,–,–,–
Cc1ccc(C2=NN(S(=O)(=O)c3ccccc3)C(c3ccco3)C2)cc1 (configuration not stated),·,·,–,–
COc1ccccc1N1CCN(Cc2cc(=O)n3ccsc3n2)CC1,90,–,–,–
OCCCc1n[nH]c(=S)n1-c1ccccc1,–,–,–,–
O=C(N/N=C/c1cccn1-c1ccc(O)cc1)c1cccc2ccccc12,–,–,–,–
O=c1c2ccccc2ccc2ccccc12,–,·,–,–
C=CCN1C(=O)[C@H]2CCC=C[C@H]2[C@@H]1c1cccc(C)c1,·,·,–,–
COc1ccccc1N1CCN(C(c2cccs2)C(C)NC(=O)C(=O)N2CCCCC2)CC1 (configuration not stated),–,–,–,–
Cc1ccc(NCc2nc3ccccc3n2C)cc1C,98.2,–,–,–
O=C(CCn1cnc(-c2ccccc2)c1-c1ccccc1)N/N=C/c1ccccc1O,–,–,56.6,–
Cc1nc(-c2cccc(S(=O)(=O)N3CCOCC3)c2)cs1,99,–,–,–
Cc1ccc(NC(=O)CSC2=C(C#N)C(c3ccco3)C3=C(CC(C)(C)CC3=O)N2)cc1 (configuration not stated),98.3,–,–,–
O=C(Cc1cccs1)NNC(=S)NC(=O)c1ccccc1,98,–,–,–
Cc1noc(NS(=O)(=O)c2ccc(N/C=C/C(=O)c3ccc(F)cc3)cc2)c1C,–,–,–,–
COc1ccc([N+](=O)[O-])cc1NC(=O)C(C)OC(=O)c1ccccc1C(=O)c1ccc(Cl)cc1 (configuration not stated),–,–,–,–
COC(=O)/C=C/C1=CN(Cc2ccccc2)CCC1=O,–,·,–,–
COc1cccc(NC(=O)Nc2nnc(-c3ccccc3SCc3ccccc3)s2)c1,–,55,–,–
Oc1ccccc1CNc1cccc2cccnc12,–,75.8,–,–
Cc1ccc(Nc2nc(C(=O)NCc3ccco3)cs2)cc1,–,–,–,–
Cc1ccc(C)c(OCC(=O)Nc2nonc2NC(=O)COc2cc(C)ccc2C)c1,–,56.7,–,–
COC(=O)c1sc(-c2ccc(C(C)(C)C)cc2)cc1NC(=O)CSCC(=O)O,97.7,–,–,–
Fc1ccc(CNc2ccc(N3CCN(Cc4ccccc4)CC3)cc2)cc1,89.0,–,–,–
CCOC(=O)N1CCN(c2nnc(-c3ccc(C)cc3)c3ccccc23)CC1,–,–,–,–
SMILES,ALR inh,SUMO HTRF inh,Cardio protect,NTR1 agonist
COc1ccc(N2CCN(C(c3cccs3)C(C)NC(=O)C(=O)N3CCCC3)CC2)cc1 (configuration not stated),97.8,–,–,–
Cc1ccc(S(=O)(=O)Nc2ccc(Br)cc2C(NCC(=O)O)c2ccccc2)cc1 (configuration not stated),–,–,–,–
OCCN1CCN(c2nc(NCc3ccco3)c3ccccc3n2)CC1,–,–,–,–
COc1ccc(-n2c(-c3cnccn3)n[nH]c2=S)cc1,90,–,–,–
C=CCn1c(=O)c2ccccc2n2c(SC(C)C(=O)Nc3nc(-c4ccccc4)cs3)nnc12 (configuration not stated),–,–,–,–
CCCn1c(=O)c2[nH]c(-c3ccc(OCC(=O)Nc4ccc(C#N)cc4)cc3)nc2n(CCC)c1=O,–,·,94,–
CN1CCN(c2ccc(Nc3ccnc4cc(Cl)ccc34)cc2)CC1,92,–,–,–
CC(C)(C)c1ccc(-c2n[nH]c(=S)n2Cc2ccccc2)cc1,·,–,–,–
COc1ccc(/C=N/NC(=O)CCn2cnc(-c3ccccc3)c2-c2ccccc2)cc1,–,–,–,–
COc1ccc(-c2cc(C(F)F)n3ncc(C(=O)Nc4ccc(C(=O)N5CCOCC5)cc4)c3n2)cc1,·,–,71,–
CC(C)(C)OC(=O)NCC(=O)Oc1cc2oc(=O)cc(-c3ccccc3)c2cc1Cl,–,–,–,–
Cc1cccc(OCC(=O)Nc2nonc2NC(=O)COc2cccc(C)c2)c1,–,·,–,–
Fc1ccc(-n2c(CN3CCCCC3)n[nH]c2=S)cc1,86.9,–,–,–
Oc1ccccc1N1CCN(CC(O)COCc2ccccc2Cl)CC1 (configuration not stated),99,–,–,–
CCC(=O)NC(=S)Nc1ccc(NC(=O)COc2ccc(Cl)c(C)c2)cc1,–,–,–,–
COc1ccc(NC(=O)COC(=O)CC23CC4CC(CC(C4)C2)C3)c([N+](=O)[O-])c1,–,–,–,–
N#C/C(=N\Nc1ccc(Cl)c(Cl)c1)C(=O)C1CC1,–,–,–,–
O=C(c1cccc2ccccc12)C1CCCN(C(=O)CCN2CCCO2)C1 (configuration not stated),–,–,–,–
Cc1c(NC(=O)CN2CCN(c3ccc(O)cc3)CC2)c(=O)n(-c2ccccc2)n1C,98.9,–,–,–
COc1ccccc1NC(=O)CSC1CC(=O)N(c2ccc3c(c2)OCO3)C1=O (configuration not stated),100,–,–,–
COc1ccc(NC(=O)CSC2CC(=O)N(c3ccc4c(c3)OCCO4)C2=O)cc1 (configuration not stated),99,–,–,–
Cc1ccccc1NS(=O)(=O)c1ccc2c(c1)CCC(=O)N2,·,·,–,·
COc1cc([N+](=O)[O-])cc(/C=N/NC(=O)c2ccc(C)nc2)c1O,–,–,62,–
CC(=O)N1CCN(c2ccc(NCc3cccc4ccccc34)cc2)CC1,99.2,–,–,–
FC(F)(F)c1cccc(N2CCN(C(=S)NCC3CCCO3)CC2)c1 (configuration not stated),–,–,–,–
SMILES,ALR inh,SUMO HTRF inh,Cardio protect,NTR1 agonist
Cc1nc2c(C)cccc2cc1C(=O)N/N=C/c1ccc(O)cc1,99.4,–,–,–
O=C(O)CSc1cc(NS(=O)(=O)c2ccc(Br)cc2)c2ccccc2c1O,–,75.9,–,·
COc1cccc(N2CCN(Cc3ccsc3)CC2)c1,88.6,–,–,–
Cc1cc(-c2ccccc2)nc2cc(C(=O)NCc3ccco3)nn12,93.0,–,–,–
COc1cc(NC(=O)NCCN2CCN(c3ccccc3)CC2)cc(OC)c1OC,98,–,–,–
CN(CCc1ccccn1)C(=O)CCC1CCCN(C(=O)NC2CCCCC2)C1 (configuration not stated),–,–,–,–
COC(=O)Nc1ccc2c(c1)ncn2C1CCCCC1,–,–,–,–
CCC(NC(=O)NCc1ccccc1)(C(F)(F)F)C(F)(F)F,–,–,–,–
Cc1oc(-c2ccccc2F)nc1CSCC(=O)NC1CCCC1,–,–,–,–
CN(C(=O)CSc1nc(N)cc(=O)[nH]1)C1CCCCC1,·,·,–,·
COc1cc(/C=N/NC(=O)[C@H](Cc2c[nH]c3ccccc23)NC(=O)OCC(C)C)cc([N+](=O)[O-])c1O,–,–,–,–
Cc1ccc2c(c1)c(/C=C/c1cc[n+](C)cc1)c(C)n2C,85.5,–,–,–
N#C/C(=N\Nc1ccc(F)cc1)C(=O)C1CC1,97.9,–,–,–
O=C(COc1ccccc1)N1CCN=C1SCc1ccc(F)cc1,98,–,–,–
CN1CN(C)c2cccc3cccc1c23,98,–,–,–
